# This is part of a sample that, as a whole, favours compounds with a hit. Of some 83,000 tested, about 20% had one in any assay.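 Assay: single dose, 48 h. Readout: percent growth (0 = no net growth; negative = cell death). Active: <10.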 A number with no mark means an inactive call. Activity calls are given as the source filed them.
# Legend:
# Assay in all cases: NCI-60 one-dose screen, 48 h (100 = growth as untreated, 0 = no growth, -100 = all killed)
# Details in all cases: 10 µM unless noted
# DU-145 prostate = test system: DU-145 prostate
# K-562 leukemia = test system: K-562 leukemia
# MALME-3M melanoma = test system: MALME-3M melanoma
# MDA-MB-231 breast = test system: MDA-MB-231 breast
# RXF 393 renal = test system: RXF 393 renal
# SF-268 CNS = test system: SF-268 CNS
# SF-295 CNS = test system: SF-295 CNS
# SF-539 CNS = test system: SF-539 CNS
# UACC-257 melanoma = test system: UACC-257 melanoma
# M14 melanoma = test system: M14 melanoma
# HCT-15 colon = test system: HCT-15 colon
# HT29 colon = test system: HT29 colon
# SNB-19 CNS = test system: SNB-19 CNS
# U251 CNS = test system: U251 CNS
# PC-3 prostate = test system: PC-3 prostate
# SK-MEL-5 melanoma = test system: SK-MEL-5 melanoma
# UACC-62 melanoma = test system: UACC-62 melanoma
# LOX IMVI melanoma = test system: LOX IMVI melanoma
# SK-MEL-28 melanoma = test system: SK-MEL-28 melanoma
# SNB-75 CNS = test system: SNB-75 CNS
SMILES,growth (DU-145 prostate) [%],growth (K-562 leukemia),growth (MALME-3M melanoma),growth (MDA-MB-231 breast),growth (RXF 393 renal),growth (SF-268 CNS) [%],growth (SF-295 CNS),growth (SF-539 CNS) [%],growth (UACC-257 melanoma) [%],growth (M14 melanoma),growth (HCT-15 colon) [%],growth (HT29 colon),growth (SNB-19 CNS) [%],growth (U251 CNS) [%],growth (PC-3 prostate) [%],growth (SK-MEL-5 melanoma),growth (UACC-62 melanoma),growth (LOX IMVI melanoma),growth (SK-MEL-28 melanoma),growth (SNB-75 CNS)
Nc1nc(Nc2ccccc2SSc2ccccc2Nc2nc(N)nc(-c3ccc(I)cc3)n2)nc(-c2ccc(I)cc2)n1,66,68.7%,103%,55%,88.2%,43,47.6%,89.2,110,77.2%,36.4,97.8%,37.4,34.5,19.1,81.4%,81.6%,-0.613% (active),94.7%,–
N#Cc1c(-c2ccccc2)cc(-c2ccccc2)n(CCC(=O)O)c1=O,81.5,14.7%,51.4%,58.9%,53%,67.4,37.3%,62.5,55.5,25.5%,29.7,19.3%,56.1,38.2,75.3,3.86% (active),32.3%,–,57.3%,–
CO[C@H]1/C=C/O[C@@]2(C)Oc3c(C)c(O)c4c(O)c(c(/C=N/N5C(C)CN(Cc6ccc(C#N)cc6)CC5C)c(O)c4c3C2=O)NC(=O)/C(C)=C\C=C\[C@H](C)[C@H](O)[C@@H](C)[C@@H](O)[C@@H](C)[C@H](OC(C)=O)[C@@H]1C (some centres not stated),45.3,16.3%,8.74% (active),90.3%,43.7%,35,0.574% (active),16,45.1,36.8%,25,26.4%,–,34.9,13.1,5.17% (active),3.13% (active),52.5%,46.3%,56.7%
CCN(Cc1cccc(S(=O)(=O)[O-])c1)c1ccc(C(=C2C=CC(=[N+](CC)Cc3cccc(S(=O)(=O)O)c3)C=C2)c2ccccc2S(=O)(=O)O)cc1,107,90.8%,118%,100%,106%,94.6,94.5%,97.4,–,98.4%,103,103%,106,99.2,93.7,97.4%,101%,–,109%,87.9%
C=C1CC[C@@H]2[C@](C)(COC(C)=O)[C@H](OC(C)=O)CC[C@@]2(C)[C@@H]1CC(NCc1ccccc1)C1=CCOC1=O (some centres not stated),67.2,24.7%,77.1%,64.7%,74.3%,62.1,63.9%,79.5,32.8,42.1%,41,–,68.2,47.6,10.1,–,38.8%,44.6%,68.6%,76.9%
COc1ccccc1-n1c(-c2ccc(O)cc2C)cn2c3c(=O)[nH]c(=O)n(C)c3nc12,112,98.9%,97.6%,65%,72.4%,86.4,99.8%,88.8,82.2,88.7%,98.4,–,117,97.6,77.1,81.5%,76.6%,72.6%,104%,7.76% (active)
COc1cc(/C=N/NC(=O)c2ccc(C(F)(F)F)nc2Nc2cc(Cl)ccc2C)cc(OC)c1OC,154,83.8%,61.8%,86.3%,77.7%,88.9,70.9%,103,112,–,104,127%,75.4,87.4,66.8,–,85%,–,99.5%,96%
COc1ccc(-c2cnc(SCC(=O)Nc3ccc(-c4nc5ccccc5s4)cc3)n2-c2ccc(OC)cc2)cc1,120,108%,129%,111%,121%,100,113%,102,116,112%,–,92.7%,98.8,109,97,99.4%,93.2%,95.2%,120%,93.5%
CC(=O)Nc1c(Cl)cc2c(c1Cl)Cc1cc([N+](=O)[O-])ccc1-2,93.3,80.4%,68.2%,97.5%,104%,101,81.8%,89.1,77.9,88.1%,101,–,95.8,89,72.6,55.9%,65.3%,86.2%,102%,36.6%
OCCN1CCN(CCCN2c3ccccc3Sc3ccc(C(F)(F)F)cc32)CC1,58.8,-55.8% (active),-66.6% (active),40.8%,28.2%,41,-43% (active),33.4,–,-80.9% (active),18.3,-43% (active),62.7,–,20.4,-93.3% (active),-55.5% (active),-41.6% (active),-86.6% (active),46.3%
O=C(NN1C(=O)c2cc(C(=O)O)c(C(=O)O)cc2C1=O)c1ccncc1,144,62.4%,76.8%,80.6%,127%,93.5,102%,112,114,–,103,108%,106,100,84.6,–,92.3%,109%,94.2%,145%
COC(=O)c1cc2oc(/C=N\NC(=O)c3cc4oc(C)c(C)c4[nH]3)cc2[nH]1,147,84.1%,82.5%,107%,101%,106,84.2%,101,114,–,108,111%,102,100,72,108%,115%,107%,110%,112%
O=C1/C=C/[C@@H](O)[C@@H]2C[C@@H](O)C[C@H]2/C=C/CCC[C@H](CO)O1,92.9,46.8%,7.5% (active),3.23% (active),-29.9% (active),20.6,23.9%,34.8,29.9,11.6%,26.2,–,48.8,24.1,39.5,-88% (active),15.8%,-44.8% (active),-18.8% (active),35.7%
COC(=O)c1cc2c(/C=C3/NC(=S)NC3=O)coc2n1C,134,95.6%,58.4%,82.2%,38.4%,37.7,45.2%,82.2,107,–,90.3,116%,101,70.7,66.7,96.5%,86.6%,98.2%,97%,79.4%
O=C(Nc1ccccc1S)c1ccccc1,111,86.2%,116%,102%,125%,103,100%,104,92.8,101%,108,–,100,94.8,88.5,114%,86.6%,–,112%,81.7%

# Source: PubChem BioAssay (NCI)
